In PubChem BioAssay AID1778 (Sanford-Burnham Center for Chemical Genomics, 2009):
Several values for one entry are separate records, joined by “and”; a condition that tells them apart may be missing. Identical values can stand only once. The whole screen tested about 290,000 compounds, of which about 260 (0.09%) were called active. No stated cut-off is given here; in the data, active means inhibition above about 50%; inactive means the rest. The sample as a whole holds a higher share of actives than the screen did. Results with a measured potency or affinity are listed apart.

Target: Kappa-type opioid receptor (Homo sapiens) (UniProt P41145)
Sequence (P41145 whole entry, looked up): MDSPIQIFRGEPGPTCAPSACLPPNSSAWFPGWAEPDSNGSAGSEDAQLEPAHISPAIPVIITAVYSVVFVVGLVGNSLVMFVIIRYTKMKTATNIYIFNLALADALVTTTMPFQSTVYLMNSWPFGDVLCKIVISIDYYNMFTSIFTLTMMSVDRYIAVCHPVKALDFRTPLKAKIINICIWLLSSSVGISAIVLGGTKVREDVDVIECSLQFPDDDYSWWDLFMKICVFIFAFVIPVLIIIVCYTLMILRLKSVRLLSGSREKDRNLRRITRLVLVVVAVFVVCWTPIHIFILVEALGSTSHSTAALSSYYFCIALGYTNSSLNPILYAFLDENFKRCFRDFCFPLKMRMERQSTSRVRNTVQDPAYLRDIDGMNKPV
Assay: kappa opioid receptor blockers – cell-based, luminescence, uHTS (AID 1778)
Details: KOR beta-arrestin recruitment, antagonist mode, stronger effect = higher value; at 10 µM unless noted

Compound	inhibition
COc1cccc(N=Nc2ccc(O)c3ncccc23)c1	62.9% (active)
N#C/C(=C\c1ccco1)C(=O)Nn1cnnc1	1% (inactive)
O=C1CN(C(=O)Cn2ncc(Cl)c(Cl)c2=O)c2ccccc2N1	53.5% (inactive)
CC1CCN(CC(=O)Nc2ccccc2Sc2ccccc2)CC1	-8% (inactive)
Cc1ccc(-c2ccc(C(=O)O)c(C)n2)cc1	21% (inactive)
C=CCOC(=O)C(=O)/C=C/c1ccc2c(c1)Cc1ccccc1-2	-23.3% (inactive)
Cc1[nH]n(-c2ccccc2)c(=O)c1/C=N/N1C(=O)c2ccc3c4c(ccc(c24)C1=O)CC3	-2.7% (inactive)
CCOC(=O)c1cnn(-c2nc(C)nc3sc4c(c23)CCC4)c1N	-9.9% (inactive)
COc1cc(C=O)ccc1OCCSc1ccc(Cl)cc1	16.4% (inactive)
Cc1c(C(=O)O)[nH]c2c1C(=O)CC(c1ccc(C(C)(C)C)cc1)C2 (configuration not stated)	14.6% (inactive)
C/C(=N\Nc1nc(Cl)c(Cl)cc1Cl)c1ccc(S(=O)(=O)NCc2ccco2)cc1	-56.4% (inactive)
O=C(Oc1cccc2cccnc12)c1cccc([N+](=O)[O-])c1	-16.3% [at 20 µM] (inactive)
CC1=C/C(=N\NC(=S)NCCc2ccccc2)CC(C)(C)C1	-16.1% (inactive)
C=CCN1C(=O)C(CC(=O)O)SC1=Nc1ccc(C(=O)O)cc1 (configuration not stated)	5.3% (inactive)
CCCC(=O)N(C1CC(C)C(C#N)(C#N)C1(C#N)C#N)N(C)C (configuration not stated)	85.4% (active)
CC(C)CNC(=S)N(CCCN(C)C)Cc1cc2cc3c(cc2[nH]c1=O)OCCO3	-1.3% [at 20 µM] (inactive)
CC(=O)N(C1CC(C)C(C#N)(C#N)C1(C#N)C#N)N(C)C (configuration not stated)	17.9% [at 20 µM] (inactive)
Cc1cccc(NC(=S)NC(NC(=O)OCc2ccccc2)C(Cl)(Cl)Cl)c1 (configuration not stated)	-6.6% (inactive)
CC1=CC(=Nc2c(C)n(C)n(-c3ccccc3)c2=O)C=CC1=O	35.7% (inactive)
O=C(Nc1ccccc1Oc1ccsc1C(=O)O)c1ccccc1	11% (inactive)
CCNCc1cc(Cl)c(OCc2ccccc2)c(OCC)c1	12.3% (inactive)
c1cnc2c(c1)ccc1cccnc12	-30.1% (inactive) and 19.4% (inactive)
Cc1ccc(Cl)cc1NC(=S)Nn1cnnc1	-13.2% (inactive)
COc1ccc(C(=O)N/C(=C/c2ccco2)C(=O)N2CCCCCC2)cc1	-0.8% (inactive)
COC(=O)CCC(=O)Nc1c(C)n(C)n(-c2ccccc2)c1=O	22.3% [at 20 µM] (inactive)

Compound	inhibition
O=C(N/N=C(\c1ccccc1)c1cccnc1)c1ccc(O)cc1	28.3% (inactive)
COc1ccc(NC(=O)CSc2nc3sc(C)cc3c(=O)n2C)c(OC)c1	-25.7% (inactive)
COc1ccc(-c2cc(C(=O)N/N=C/c3cccnc3)c3cc(C)cc(C)c3n2)cc1	1.8% (inactive)
NS(=O)(=O)c1ccc(CCNC(=O)CSc2nc3ccsc3c(=O)n2CC2CCC(C(=O)O)CC2)cc1 (configuration not stated)	-14.6% (inactive)
COc1cc(OC)cc(C(=O)NCC(=O)OCc2cc(=O)oc3cc(OC)ccc23)c1	9.7% (inactive)
N#CC(=C1N=c2ccccc2=N1)c1c(O)[nH]c2ccccc12	-33.6% (inactive)
O=C(NC1CC2CCCC(C1)N2Cc1ccccc1)c1ccc([N+](=O)[O-])cc1 (configuration not stated)	29.6% [at 20 µM] (inactive)
Cc1sc2c(c1C)C(=O)NC(c1cccc(O)c1)N2 (configuration not stated)	9.3% (inactive)
O=C(NCCc1ccccn1)c1ccc(OC(F)F)cc1	19.2% (inactive)
C/C(=N\NC(=O)Cc1ccc(Cl)cc1)c1ccccc1O	-29.7% [at 20 µM] (inactive)
O=Cc1s/c(=N\S(=O)(=O)c2ccccc2)n(CCCCl)c1Cl	-16.2% (inactive)
COc1ccc(SCC(=O)c2cc(C)c(OC(=S)N(C)C)c(C)c2)cc1	-46.3% (inactive)
C(=C\c1ccccc1)/CSc1ccccn1	-4.7% (inactive)
Cn1c(CNC(=O)c2ccccc2F)nnc1SCC(=O)NCc1ccccc1	-10.1% (inactive)
Fc1ccc(NC(=S)NC2CC3CCC(C2)N3Cc2ccco2)cc1 (configuration not stated)	22.9% [at 20 µM] (inactive)
Cc1ccc(Cc2cnc(N3C(=N)SC(C)C3=O)s2)cc1 (configuration not stated)	88.5% (active)
CC1=C(C#N)C(NC(=O)c2ccco2)(C(F)(F)F)C(=O)N1 (configuration not stated)	9.4% (inactive)
O=[N+]([O-])c1cc(Cl)c2cccnc2c1O	1.5% [at 20 µM] (inactive)
O=C(Nc1nnc(-c2ccc3c(c2)OCCO3)o1)c1ccc(Cc2ccccc2)cc1	51.8% (active)
Oc1ccc2ccccc2c1/C=N/c1nccs1	-15.8% (inactive)
COc1cccc(-n2nc(C#N)c(Cl)cc2=O)c1	32.8% (inactive)
NS(=O)(=O)c1ccc(Nc2ccc([N+](=O)[O-])c3nonc23)cc1	-10.8% (inactive)
COc1cc2c(cc1OC)C1(CCCC1)CNC2c1ccc([N+](=O)[O-])cc1 (configuration not stated)	-8.4% (inactive)
C[C@H](NC(=O)c1ccccc1)C(=O)Nc1nc(-c2ccccn2)cs1	-31% (inactive)
Oc1[nH]c(=S)sc1C=C1N=c2ccccc2=N1	6.5% (inactive)

Compound	inhibition
Nc1cc(S(=O)(=O)Nc2cc(Cl)ccc2Cl)ccc1N1CCOCC1	6.9% (inactive)
O=C(NCc1ccco1)C(c1cccs1)N(Cc1ccccc1)C(=O)Cn1nnc2ccccc21 (configuration not stated)	9.5% (inactive)
COC(=O)c1cccc(-n2c(=O)n(Cc3ccccc3)c(=O)c3[nH]cnc32)c1C	23.8% (inactive)
CC(/C=N\N1CCN(c2ccc(Cl)cc2)CC1)=C\c1ccccc1	53.7% (inactive)
C=CCN1C(=O)/C(=C\C=C2\N(C)c3ccccc3C2(C)C)SC1=S	3.2% (inactive)
O=C1c2cccc3cccc(c23)C(=O)N1/N=C/c1ccc(O)cc1O	-17.5% (inactive)
CCCN1C2CCCC1CC(NC(=O)c1ccc(F)cc1)C2 (configuration not stated)	22.4% (inactive)
O=C(CN(C(=O)CCC(=O)Nc1nccs1)c1ccc2c(c1)OCO2)NCc1ccc(F)cc1	-0.7% (inactive)
Oc1ccc(/C=N/Nc2ccnc3cc(Cl)ccc23)c(O)c1	3.8% (inactive)
O=S(=O)(Nc1cccc2ccccc12)c1cccs1	2.3% (inactive)
Cc1ccccc1C(=O)NC1CC2CCCC(C1)N2Cc1ccccc1 (configuration not stated)	-8.6% [at 20 µM] (inactive)
Cc1ccc(Nc2cc(C)nn2-c2nc(C)cc(C)n2)cc1	2% (inactive)
CC(=O)/C(=N\Nc1ccccc1Cl)Sc1cccc2cccnc12	-17.2% (inactive)
CCOC(=O)N1CCN(C(=O)COc2cccc3c2CCN(Cc2cccc(C)c2)C3=O)CC1	8% (inactive)
Oc1c(C=Nc2cccnc2)sc2ccccc12	-24.2% (inactive)
Cc1ccc(C(=O)N[C@@H](C)CN2C3=NC[C@H](C)N3C[C@H]2Cc2ccc(O)cc2)cc1Br	45.3% (inactive)
CCC(C(=O)NCc1cccs1)n1nc(C)n2c(cc3occc32)c1=O (configuration not stated)	-9.9% (inactive)
COc1ccc(NC(=O)/C(Cl)=C(/Cl)S(=O)Cc2ccc(Cl)cc2)cn1 (configuration not stated)	48.8% (inactive)
CC1CCCCN1C(=O)COc1ccccc1F (configuration not stated)	-32.6% [at 20 µM] (inactive)
O=C1OC(c2cccs2)=N/C1=C\c1ccc(-c2cccc(Cl)c2)o1	-15.5% (inactive)
CCOC(=O)c1cc(-c2ccc(N3CCOCC3)cc2)nn1-c1ccc(F)cc1F	21.8% (inactive)
CC(=O)N1CCc2cc(S(=O)(=O)NC(Cc3ccccc3)C(=O)NCCN3CCCCC3C)ccc21 (configuration not stated)	15% (inactive)
COc1ccc(C[C@H]2CN3C(=NC[C@@H]3Cc3ccc(O)cc3)N2C[C@H](C)NC(=O)c2ccc(C)c(Br)c2)cc1	15.3% (inactive)
Cc1ccc(C(=O)N[C@@H](C)CN2C3=NC[C@H](C(C)C)N3C[C@H]2Cc2ccc(O)cc2)cc1Br	19.2% (inactive)
O=S(=O)(Nc1ccccc1O)c1cccc2cccnc12	9.3% (inactive)

Compound	inhibition
CN(Cc1ccccc1)c1ccc(C(CC(N)=O)NC(=O)c2ccccc2)cc1[N+](=O)[O-] (configuration not stated)	-1.2% [at 20 µM] (inactive)
O=[N+]([O-])c1ccccc1S(=O)(=O)Nc1ncccn1	-24.4% (inactive)
Cn1c(=O)n(CCN2CCOCC2)c(=O)c2c1nc1n2CCCN1c1ccccc1	51.1% (active)
Oc1c(CN2CCCCC2)cc(Br)c2cccnc12	-1.9% (inactive)
COCCOC(=O)c1[nH]c2c(c1C)C(=O)CC(c1ccc(OC)c(OC)c1)C2 (configuration not stated)	-5.3% (inactive)
O=C(NNC1=Nc2ccccc2SC1)c1ccccc1F	10.4% (inactive)
CCc1nnc(NC(=O)CSc2nnc(CNc3cccc(Cl)c3)n2CC)s1	-7.1% (inactive)
CCC(=O)OCCNc1cc(SCCC(=O)OC)c2nonc2c1[N+](=O)[O-]	5.5% (inactive)
COc1ccc(CC(=O)Nc2ccc(OC)nc2)cc1	35.7% (inactive)
CC(NC(=O)c1cc2cc([N+](=O)[O-])ccc2oc1=O)C1CCCO1 (configuration not stated)	-4.3% [at 20 µM] (inactive)
Cc1ccc(NC(=O)c2nc(S(=O)(=O)Cc3ccccc3)ncc2Cl)cc1	14% (inactive)
COc1ccc(C)cc1NC(=O)CN(c1ccc(F)cc1)S(C)(=O)=O	-4.9% (inactive)
S=C(Nc1ccc(Oc2ccccc2)cc1)Nc1cccnc1	-26.6% [at 20 µM] (inactive)
Nc1c2c(nc3sc4c(c13)CCCCC4)CCCCC2	-28.2% (inactive)
COC(=O)c1[nH]c2ccc(C)cc2c1NC(=O)CN1CCN(c2ccc(F)cc2)CC1	-0.7% (inactive)
O=C(C#Cc1ccccc1)c1cccc([N+](=O)[O-])c1	-9.6% (inactive)
CCN(CC)c1cc(NCCO)c([N+](=O)[O-])c2nonc12	-13.9% (inactive)
NNC(=S)Nc1cccc(Cl)c1	18.7% (inactive)
COc1ccc(CNC(=O)C2CCC(=O)N(CCCN3CCCC3=O)C2)c(OC)c1 (configuration not stated)	-21.5% (inactive)
O=C(Nc1ccnc(-c2cccnc2)n1)c1ccc(Cl)cc1	-18.4% (inactive)
COc1ccc(OC)c(N2C(N)=C(C#N)C(c3ccc(OC)c(O)c3)C3=C2CC(C)(C)CC3=O)c1 (configuration not stated)	16.3% (inactive)
CC(=O)c1cc(-c2ccccc2)[nH]c1N1CCOCC1	-10.8% (inactive)
